# From the supplement of paper PMC11732987, “Enantioselective OTUD7B fragment discovery through chemoproteomics screening and high-throughput optimisation” (Communications Chemistry, 2025)
# Unmarked numbers belong to inactive results.
# Tests used:
# Test in all cases: log2 ratio of Biotin-Ahx-Ub-VS probe labelling (fragment/DMSO); higher = less target engagement (more negative = stronger competition), active = hit call of the paper (q ≤ 0.05, log2 ratio ≤ -1)
# Conditions in all cases: compound concentration: 200 uM; treatment time: 3 h
# USP19 = biological target: T1, USP19 (UniProt O94966)
# T1 sequence (whole entry): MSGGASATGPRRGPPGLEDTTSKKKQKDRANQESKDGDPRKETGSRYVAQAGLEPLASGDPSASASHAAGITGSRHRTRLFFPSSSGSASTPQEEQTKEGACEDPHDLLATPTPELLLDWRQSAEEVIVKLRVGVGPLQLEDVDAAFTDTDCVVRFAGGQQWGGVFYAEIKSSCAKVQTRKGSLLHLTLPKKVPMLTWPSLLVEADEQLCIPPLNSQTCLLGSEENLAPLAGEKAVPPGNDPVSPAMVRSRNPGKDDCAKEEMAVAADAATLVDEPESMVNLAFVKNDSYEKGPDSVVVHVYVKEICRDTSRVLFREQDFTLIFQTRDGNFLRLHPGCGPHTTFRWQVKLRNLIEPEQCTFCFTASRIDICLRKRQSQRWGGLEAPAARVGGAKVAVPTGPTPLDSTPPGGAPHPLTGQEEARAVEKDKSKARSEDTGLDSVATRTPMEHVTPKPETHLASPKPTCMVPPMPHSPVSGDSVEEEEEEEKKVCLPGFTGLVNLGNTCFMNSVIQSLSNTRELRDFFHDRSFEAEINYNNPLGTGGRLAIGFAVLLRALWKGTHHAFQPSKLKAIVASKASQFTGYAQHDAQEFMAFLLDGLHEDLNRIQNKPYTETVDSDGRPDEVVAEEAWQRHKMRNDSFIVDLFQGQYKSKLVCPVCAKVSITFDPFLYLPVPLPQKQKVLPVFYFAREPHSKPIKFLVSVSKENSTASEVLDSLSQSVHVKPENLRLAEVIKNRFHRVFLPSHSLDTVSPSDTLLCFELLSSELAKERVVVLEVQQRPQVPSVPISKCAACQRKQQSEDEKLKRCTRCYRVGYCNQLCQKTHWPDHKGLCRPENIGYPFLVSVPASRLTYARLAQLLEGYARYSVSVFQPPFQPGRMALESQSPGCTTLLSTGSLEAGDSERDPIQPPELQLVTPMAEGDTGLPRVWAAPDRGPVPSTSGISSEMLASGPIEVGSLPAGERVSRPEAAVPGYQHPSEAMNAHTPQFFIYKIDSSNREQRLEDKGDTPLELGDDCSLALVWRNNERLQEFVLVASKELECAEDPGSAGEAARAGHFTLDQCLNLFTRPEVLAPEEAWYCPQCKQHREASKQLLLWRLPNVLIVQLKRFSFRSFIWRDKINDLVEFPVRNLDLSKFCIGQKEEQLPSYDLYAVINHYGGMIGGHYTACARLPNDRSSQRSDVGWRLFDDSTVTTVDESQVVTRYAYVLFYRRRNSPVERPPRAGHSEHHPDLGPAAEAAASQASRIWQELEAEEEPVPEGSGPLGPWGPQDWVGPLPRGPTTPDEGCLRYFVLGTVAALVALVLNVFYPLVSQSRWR
# How it was run: (§1)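 Each value is an average log2 ratio of fragment to vehicle, tested by unpaired t-test. The underlying Spectronaut label-free quantities were global-median-normalised, and only proteins with ≥2 unique peptides were included. Triplicate HEK293T lysate samples (495 µg) were exposed to fragment at 200 µM or vehicle for 3 h, then to Biotin-Ahx-Ub-VS at 0.5 µM final for 1 h, before NeutrAvidin enrichment of labelled DUBs, LysC and trypsin digestion, and diaPASEF LC-MS/MS.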
# USP22 = biological target: T2, USP22 (UniProt Q9UPT9)
# T2 sequence (whole entry): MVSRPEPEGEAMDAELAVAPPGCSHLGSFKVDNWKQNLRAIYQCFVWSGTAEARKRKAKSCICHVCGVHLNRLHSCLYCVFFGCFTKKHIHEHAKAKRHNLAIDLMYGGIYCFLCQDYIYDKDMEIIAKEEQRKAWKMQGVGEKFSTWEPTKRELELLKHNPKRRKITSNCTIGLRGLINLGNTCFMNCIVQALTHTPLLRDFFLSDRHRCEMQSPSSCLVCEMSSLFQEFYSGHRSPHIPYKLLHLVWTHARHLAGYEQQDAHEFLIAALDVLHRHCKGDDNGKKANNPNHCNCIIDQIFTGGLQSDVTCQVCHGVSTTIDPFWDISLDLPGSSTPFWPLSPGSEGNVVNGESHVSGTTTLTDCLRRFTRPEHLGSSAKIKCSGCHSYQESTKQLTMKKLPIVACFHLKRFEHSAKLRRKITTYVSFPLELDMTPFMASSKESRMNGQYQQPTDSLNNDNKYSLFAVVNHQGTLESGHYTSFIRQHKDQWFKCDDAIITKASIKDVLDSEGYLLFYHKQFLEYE
# How it was run: as §1
# USP24 = USP24 (UniProt Q9UPU5)
# How it was run: as §1
# USP25 = biological target: T3, USP25 (UniProt Q9UHP3)
# T3 sequence (whole entry): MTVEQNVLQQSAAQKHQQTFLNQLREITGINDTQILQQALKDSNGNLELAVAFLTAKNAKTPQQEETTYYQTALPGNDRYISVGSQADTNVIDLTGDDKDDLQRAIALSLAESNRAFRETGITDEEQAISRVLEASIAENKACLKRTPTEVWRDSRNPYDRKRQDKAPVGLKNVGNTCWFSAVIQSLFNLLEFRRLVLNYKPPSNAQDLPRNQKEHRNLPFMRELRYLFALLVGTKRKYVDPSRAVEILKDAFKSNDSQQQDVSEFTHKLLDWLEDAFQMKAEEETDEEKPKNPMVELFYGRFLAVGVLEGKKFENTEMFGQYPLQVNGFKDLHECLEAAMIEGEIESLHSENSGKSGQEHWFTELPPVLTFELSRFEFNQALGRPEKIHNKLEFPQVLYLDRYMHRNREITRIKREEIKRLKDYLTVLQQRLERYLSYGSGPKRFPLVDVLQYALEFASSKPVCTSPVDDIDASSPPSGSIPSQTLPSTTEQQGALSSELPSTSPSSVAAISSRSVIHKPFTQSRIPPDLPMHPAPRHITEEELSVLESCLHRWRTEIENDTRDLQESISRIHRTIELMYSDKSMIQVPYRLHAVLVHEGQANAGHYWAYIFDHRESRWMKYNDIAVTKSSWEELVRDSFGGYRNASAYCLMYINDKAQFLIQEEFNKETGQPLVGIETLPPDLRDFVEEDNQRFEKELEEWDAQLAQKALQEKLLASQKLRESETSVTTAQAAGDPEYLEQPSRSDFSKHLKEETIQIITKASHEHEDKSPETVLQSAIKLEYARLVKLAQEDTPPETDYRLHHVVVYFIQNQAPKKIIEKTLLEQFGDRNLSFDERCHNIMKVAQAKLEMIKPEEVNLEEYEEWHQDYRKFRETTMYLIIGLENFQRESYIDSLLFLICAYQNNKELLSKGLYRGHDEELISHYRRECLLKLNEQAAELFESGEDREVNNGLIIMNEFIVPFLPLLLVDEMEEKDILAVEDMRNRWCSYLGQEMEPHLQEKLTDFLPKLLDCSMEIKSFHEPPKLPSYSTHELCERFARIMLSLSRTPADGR
# How it was run: as §1
# USP28 = biological target: T4, USP28 (UniProt Q96RU2)
# T4 sequence (whole entry): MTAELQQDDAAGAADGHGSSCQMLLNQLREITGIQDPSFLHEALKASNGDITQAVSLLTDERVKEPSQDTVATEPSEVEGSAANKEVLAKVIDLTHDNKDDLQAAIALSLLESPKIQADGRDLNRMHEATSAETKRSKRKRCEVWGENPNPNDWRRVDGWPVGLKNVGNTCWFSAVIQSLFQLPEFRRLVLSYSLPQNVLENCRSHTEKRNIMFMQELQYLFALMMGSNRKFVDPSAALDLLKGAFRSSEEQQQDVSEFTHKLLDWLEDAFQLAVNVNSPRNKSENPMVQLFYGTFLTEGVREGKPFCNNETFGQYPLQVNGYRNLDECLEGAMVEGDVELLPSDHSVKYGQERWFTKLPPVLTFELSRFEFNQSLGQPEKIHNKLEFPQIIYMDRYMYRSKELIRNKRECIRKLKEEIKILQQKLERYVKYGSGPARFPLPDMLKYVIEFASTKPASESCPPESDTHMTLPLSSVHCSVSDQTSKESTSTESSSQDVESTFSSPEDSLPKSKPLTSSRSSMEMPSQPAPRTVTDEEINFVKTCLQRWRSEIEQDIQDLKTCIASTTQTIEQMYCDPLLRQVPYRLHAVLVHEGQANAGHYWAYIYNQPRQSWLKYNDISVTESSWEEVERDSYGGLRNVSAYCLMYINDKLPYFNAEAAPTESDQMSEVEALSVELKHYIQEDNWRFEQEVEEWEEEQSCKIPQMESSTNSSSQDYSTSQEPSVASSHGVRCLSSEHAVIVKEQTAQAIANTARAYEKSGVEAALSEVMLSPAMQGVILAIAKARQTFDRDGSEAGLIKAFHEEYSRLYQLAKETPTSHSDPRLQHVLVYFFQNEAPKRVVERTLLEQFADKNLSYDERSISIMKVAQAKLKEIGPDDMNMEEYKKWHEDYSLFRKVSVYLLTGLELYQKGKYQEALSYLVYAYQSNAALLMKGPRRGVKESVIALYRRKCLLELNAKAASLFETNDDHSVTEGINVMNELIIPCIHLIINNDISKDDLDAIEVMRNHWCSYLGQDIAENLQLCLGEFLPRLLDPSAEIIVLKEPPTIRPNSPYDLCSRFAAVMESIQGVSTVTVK
# How it was run: as §1
# Chain of USP24 (Q9UPU5 whole entry): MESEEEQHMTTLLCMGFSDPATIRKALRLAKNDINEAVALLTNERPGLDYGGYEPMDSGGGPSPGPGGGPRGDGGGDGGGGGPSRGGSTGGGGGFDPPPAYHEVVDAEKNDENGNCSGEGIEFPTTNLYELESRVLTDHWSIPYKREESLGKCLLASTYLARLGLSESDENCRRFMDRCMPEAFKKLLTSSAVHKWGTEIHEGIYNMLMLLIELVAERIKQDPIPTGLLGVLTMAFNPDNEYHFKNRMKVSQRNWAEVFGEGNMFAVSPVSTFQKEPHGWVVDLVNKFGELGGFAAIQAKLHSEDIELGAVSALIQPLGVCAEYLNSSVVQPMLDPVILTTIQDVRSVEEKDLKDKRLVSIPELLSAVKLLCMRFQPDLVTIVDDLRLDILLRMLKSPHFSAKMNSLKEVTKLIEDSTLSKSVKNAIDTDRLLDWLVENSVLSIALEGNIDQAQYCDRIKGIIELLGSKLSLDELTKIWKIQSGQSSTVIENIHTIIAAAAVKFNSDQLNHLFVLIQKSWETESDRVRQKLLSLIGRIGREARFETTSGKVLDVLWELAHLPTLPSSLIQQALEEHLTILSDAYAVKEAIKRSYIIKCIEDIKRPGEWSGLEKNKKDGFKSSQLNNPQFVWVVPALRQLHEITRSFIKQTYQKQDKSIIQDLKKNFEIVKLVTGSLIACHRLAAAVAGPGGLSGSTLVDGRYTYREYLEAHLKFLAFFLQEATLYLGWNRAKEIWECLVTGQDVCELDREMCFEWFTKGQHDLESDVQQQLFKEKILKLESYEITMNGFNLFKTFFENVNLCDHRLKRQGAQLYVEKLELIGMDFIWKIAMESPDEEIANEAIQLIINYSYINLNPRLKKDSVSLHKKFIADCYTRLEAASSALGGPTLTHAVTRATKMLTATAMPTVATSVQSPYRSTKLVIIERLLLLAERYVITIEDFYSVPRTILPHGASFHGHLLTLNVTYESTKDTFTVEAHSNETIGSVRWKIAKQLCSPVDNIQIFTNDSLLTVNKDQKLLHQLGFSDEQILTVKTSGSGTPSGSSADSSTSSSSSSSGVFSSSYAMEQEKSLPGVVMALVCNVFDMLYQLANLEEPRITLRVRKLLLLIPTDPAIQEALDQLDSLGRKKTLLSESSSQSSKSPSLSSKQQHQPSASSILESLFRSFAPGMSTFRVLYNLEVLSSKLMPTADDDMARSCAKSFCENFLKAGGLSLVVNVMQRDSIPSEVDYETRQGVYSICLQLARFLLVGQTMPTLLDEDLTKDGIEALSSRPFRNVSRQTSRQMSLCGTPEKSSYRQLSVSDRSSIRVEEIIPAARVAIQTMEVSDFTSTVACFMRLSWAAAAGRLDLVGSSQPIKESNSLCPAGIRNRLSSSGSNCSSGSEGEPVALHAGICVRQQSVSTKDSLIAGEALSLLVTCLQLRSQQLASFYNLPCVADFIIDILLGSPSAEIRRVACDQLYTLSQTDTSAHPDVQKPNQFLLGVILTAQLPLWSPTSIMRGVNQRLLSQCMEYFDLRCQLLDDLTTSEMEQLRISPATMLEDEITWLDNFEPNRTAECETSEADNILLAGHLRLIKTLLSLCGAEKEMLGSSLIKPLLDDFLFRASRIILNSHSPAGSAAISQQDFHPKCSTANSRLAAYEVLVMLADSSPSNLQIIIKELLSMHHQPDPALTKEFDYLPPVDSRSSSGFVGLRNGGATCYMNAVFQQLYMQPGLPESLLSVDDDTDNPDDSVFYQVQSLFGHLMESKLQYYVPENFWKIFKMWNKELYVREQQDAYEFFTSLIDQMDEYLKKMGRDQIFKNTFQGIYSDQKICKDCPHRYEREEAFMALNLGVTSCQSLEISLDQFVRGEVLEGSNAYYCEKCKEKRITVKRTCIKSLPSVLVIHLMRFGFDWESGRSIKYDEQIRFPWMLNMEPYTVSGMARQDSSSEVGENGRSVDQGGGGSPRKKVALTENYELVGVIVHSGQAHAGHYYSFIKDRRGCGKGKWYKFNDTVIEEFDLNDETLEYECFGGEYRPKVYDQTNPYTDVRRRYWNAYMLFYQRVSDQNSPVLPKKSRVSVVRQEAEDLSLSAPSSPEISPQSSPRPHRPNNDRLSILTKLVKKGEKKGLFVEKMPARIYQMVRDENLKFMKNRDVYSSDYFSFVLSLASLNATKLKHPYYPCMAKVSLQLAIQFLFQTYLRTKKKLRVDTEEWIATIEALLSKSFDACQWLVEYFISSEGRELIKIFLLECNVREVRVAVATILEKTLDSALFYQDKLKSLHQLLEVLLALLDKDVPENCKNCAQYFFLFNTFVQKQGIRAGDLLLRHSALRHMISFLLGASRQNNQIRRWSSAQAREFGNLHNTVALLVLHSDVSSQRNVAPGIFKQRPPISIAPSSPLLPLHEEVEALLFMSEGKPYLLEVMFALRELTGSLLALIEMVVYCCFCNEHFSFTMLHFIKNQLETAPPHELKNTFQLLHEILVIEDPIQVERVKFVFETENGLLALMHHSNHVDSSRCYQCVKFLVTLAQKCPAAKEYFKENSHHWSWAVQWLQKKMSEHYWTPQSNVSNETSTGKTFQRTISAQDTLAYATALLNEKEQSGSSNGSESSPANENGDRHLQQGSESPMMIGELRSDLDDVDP
compound,measurement,setting,value
O=C(CCl)Nc1ccc(Cl)c(F)c1,log2 ratio of Biotin-Ahx-Ub-VS probe labelling,USP19,-0.486
same,log2 ratio of Biotin-Ahx-Ub-VS probe labelling,USP22,-0.253
same,log2 ratio of Biotin-Ahx-Ub-VS probe labelling,USP24,-1.66 (active)
same,log2 ratio of Biotin-Ahx-Ub-VS probe labelling,USP25,-1.62 (active)
same,log2 ratio of Biotin-Ahx-Ub-VS probe labelling,USP28,-1.53 (active)
